# Results: PubChem BioAssay AID1851 (National Center for Advancing Translational Sciences (NCATS), 2009)
# The whole screen tested about 16,000 compounds, of which about 4,000 (25%) were called active. Another 26% or so got no clear call; they are omitted. Calls come from the whole dose curve; as a rule, active = well fitted curve in the direction sought with a large enough effect; inconclusive = small, poorly fitted or top-dose-only effect, or effect the other way; inactive = no such curve, though single readings can be large or run the other way. Only a sample is shown.
# Molecular target: Cytochrome P450 2C9 (Homo sapiens) (UniProt P11712)
# Test: Cytochrome panel assay with activity outcomes
# Details: recombinant CYP, pro-luciferin dealkylation, luminescence, p450-cyp2c9; series mostly up to 57.1 µM; activity, negative = inhibition: at the top concentration
# % is set by controls: 0 for no effect and ±100 for the full control effect.
# Sequence of Cytochrome P450 2C9 (Homo sapiens) (P11712 whole entry, looked up): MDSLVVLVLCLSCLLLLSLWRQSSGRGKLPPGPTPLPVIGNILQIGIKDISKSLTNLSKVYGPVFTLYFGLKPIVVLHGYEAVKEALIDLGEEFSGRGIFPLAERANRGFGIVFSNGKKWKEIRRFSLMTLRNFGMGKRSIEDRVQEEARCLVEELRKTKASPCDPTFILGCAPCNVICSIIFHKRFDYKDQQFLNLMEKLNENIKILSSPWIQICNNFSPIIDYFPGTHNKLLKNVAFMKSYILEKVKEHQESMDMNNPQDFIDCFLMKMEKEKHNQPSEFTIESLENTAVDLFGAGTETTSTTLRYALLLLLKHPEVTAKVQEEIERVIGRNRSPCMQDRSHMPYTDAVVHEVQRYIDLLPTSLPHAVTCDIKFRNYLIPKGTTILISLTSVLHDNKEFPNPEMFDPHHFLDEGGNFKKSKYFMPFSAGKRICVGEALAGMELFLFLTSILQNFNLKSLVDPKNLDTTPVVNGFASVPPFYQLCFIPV
SMILES,"activity, negative = inhibition",AC50
CN(C)S(=O)(=O)Oc1cccc(C(=O)Nc2ccccc2Cl)c1,–,5.01 µM (active)
CC(=O)OC[C@H]1O[C@@H](O/N=C(\C)CCN2CCCc3nc(C)c(C)cc32)[C@H](OC(C)=O)[C@@H](OC(C)=O)[C@H]1OC(C)=O,18.1% [at 11.4 µM] (inactive),–
Cc1ccc(CSC(N)=Nc2ccccc2)cc1C,7.44% [at 11.4 µM] (inactive),–
OCCCNc1ncnc2[nH]ncc12,-4.6% [at 11.4 µM] (inactive),–
CCCCN(C)Cc1c(C)[nH]c2ccc(Cl)cc2c1=O,-23.2% (inactive),–
COc1ncc2ncc(=O)n(CCC#N)c2n1,22.1% (inactive),–
CC(=O)OCC(=O)[C@@]1(O)CC[C@@H]2[C@H]3CCC4=CC(=O)CC[C@]4(C)[C@]3(F)[C@@H](O)C[C@@]21C,-3.55% [at 25.6 µM] (inactive),–
CCOc1ccc(C2=[N+]([O-])C(C)(C)N(O)C2(C)C)cc1,-2.98% (inactive),–
CC(=O)Nc1c(C)nn(-c2ccc(C)c(C)c2)c1C,-8.65% (inactive),–
CCN1CCN(CCCNC(=O)C(NC(=O)C2CCC(C)CC2)C(C)C)CC1 (centres undefined),-8.03% (inactive),–
Cc1ccc(S(=O)(=O)N2CCN(Cc3ccccc3C(F)(F)F)CC2)cc1,–,39.8 µM (active)
COc1ccc(CNc2ccnc(-c3ccccc3Cl)n2)c(OC)c1,-11.5% [at 2.29 µM] (inactive),–
O=C(c1cnccn1)N1CCC[C@@]2(CCN(c3ccncc3)C2)C1,-9.93% (inactive),–
Cc1c(NC(=O)CN2CCN(c3ccccc3)CC2)c(=O)n(-c2ccccc2)n1C,-21.7% (inactive),–
O=C(NC1CCCCC1)C(c1cccs1)N(Cc1cccs1)C(=O)c1ccco1 (centres undefined),–,8.91 µM (active)
FC(F)(F)c1ccccc1-c1cncnc1NCCN1CCOCC1,-5.4% [at 2.29 µM] (inactive),–
CCCCCn1c(=O)c(C(=O)c2ccccc2)nc2ccccc21,–,14.1 µM (active)
CCOC(=O)N/N=C/c1ccccc1F,-7.31% (inactive),–
N[C@](CC1c2ccccc2Oc2ccccc21)(C(=O)O)[C@@H]1C[C@@H]1C(=O)O,-5.63% (inactive),–
O=C(/C=C/c1ccc(Cl)cc1)Nc1ccc(N2CCCCC2)cc1,-9.43% (inactive),–
O=C(C1CCN(S(=O)(=O)c2cccc3nsnc23)CC1)N1CCc2ccccc21,–,10 µM (active)
Cc1ccc(CN2CC34C=CC(O3)C(C(=O)NCc3ccco3)C4C2=O)cc1 (centres undefined),-20.2% (inactive),–
CCSc1nc2c(c(=O)[nH]1)C(c1ccccn1)C1=C(CC(C)(C)CC1=O)N2 (centres undefined),-6.53% (inactive),–
O=C(c1cccc(F)c1)N1CCC2(CCCN(c3cccc(-c4ccccc4)c3)C2)CC1,–,12.6 µM (active)
CCc1ccc(/C=C\C(=O)N2CCc3ccccc3C2)cc1,–,22.4 µM (active)

SMILES,"activity, negative = inhibition",AC50
CCN(CC)S(=O)(=O)c1cc(C(=O)Nc2ccncc2)ccc1Cl,–,0.141 µM (active)
CCOc1ccc(CNC(=O)C2CC(=O)N(C3CCCC3)C2)cc1OC (centres undefined),2.04% (inactive),–
Cc1c(Cl)c(S(N)(=O)=O)cc(S(N)(=O)=O)c1NC(=O)c1ccc(Cl)cc1,-6.54% [at 11.4 µM] (inactive),–
CC(Oc1ccc(O)cc1)(P(=O)(O)O)P(=O)(O)O,-4.37% (inactive),–
CCCCCCN1C=CC(=C/C=C(\C#N)C(=O)OCC)C=C1,–,2.24 µM (active)
Cc1ccc(O)c(C(=O)c2cc(C#N)c(=O)n(-c3c(C)n(C)n(-c4ccccc4)c3=O)c2)c1,–,15.8 µM (active)
CCCCC#Cc1nc(NC)c2ncn([C@@H]3O[C@@H](CO)[C@H](O)[C@H]3O)c2n1,–,0.631 µM (active)
CN(C)c1ncnc2ccc(-c3ccccc3C(F)(F)F)cc12,-18.7% [at 2.29 µM] (inactive),–
O=c1c(-c2cccs2)nc2cncnc2n1-c1ccccc1,–,10 µM (active)
CCCC(=O)Nc1nc(-c2ccc3c(c2)CCN3S(C)(=O)=O)cs1,-27.5% (inactive),–
C[C@]1(OC(=O)/C=C\c2ccccc2)C[C@@H](O)[C@@]2(O)C=CO[C@@H](O[C@H]3O[C@@H](CO)[C@@H](O)[C@@H](O)[C@@H]3O)[C@H]21,-8.73% [at 25.6 µM] (inactive),–
O=C(Oc1ccccc1)N1CCC[C@@]2(CCN(c3ccncc3)C2)C1,–,10 µM (active)
CCn1c(SCC(=O)N/N=C/C=C\c2ccccc2[N+](=O)[O-])nnc1-c1ccccc1,19.5% (inactive),–
CCc1ccc(NC(=O)Cn2nc(C(F)(F)F)c3c2CCC3)cc1,-29% (inactive),–
CNc1ncncc1-c1ccccc1C,-4.77% [at 2.29 µM] (inactive),–
O=C(c1ccco1)N1CCC2(CC1)CN(c1cccc(-c3ccccc3)c1)C2,-6.53% (inactive),–
Cc1ccc(C(=O)NNC(=O)C2CCCN(c3ncccn3)C2)cc1 (centres undefined),25.8% (inactive),–
CCCCOC(=O)C1=C(C)Nc2ncnn2C1c1cc(OC)ccc1OC (centres undefined),–,7.94 µM (active)
CC(C)n1c(O)c(/C=C2\C=Nc3ccccc32)sc1=Nc1ccccc1,–,2.51 µM (active)
CN(C)CCNc1nc2c(c(=O)n(C)c(=O)n2C)n1C,4.45% [at 11.4 µM] (inactive),–
CC(=O)OC[C@@H]1O[C@H](C/C=N\O[C@@H](C)CN2CCCc3nc(C)c(C)cc32)C=C[C@@H]1OC(C)=O,-0.762% [at 11.4 µM] (inactive),–
CCN(CC)CCCCCCCCOC(=O)c1cc(OC)c(OC)c(OC)c1,-12.6% (inactive),–
Cc1ccc(NC2=NC(c3ccccc3)n3c(nc(C)cc3=O)N2)c(C)c1 (centres undefined),–,35.5 µM (active)
O=C1C2=C(Nc3cc([N+](=O)[O-])ccc3N2)O[C@@H]1c1c[nH]c2ccc(COc3ccccc3)cc12,-16.4% [at 11.4 µM] (inactive),–
CC(C)NC(=O)N1CC2(CCN(C(=O)c3ccco3)CC2)C1,2.28% (inactive),–

SMILES,"activity, negative = inhibition",AC50
O=C1[C@H]2[C@H]3[C@H](O)[C@H](O)C/C(=N/OC[C@@H](O)COCc4ccco4)[C@@H]3CC[C@@H]2C(=O)N1Cc1ccc2c(c1)OCO2,3.23% [at 11.4 µM] (inactive),–
O=C(c1cccc(F)c1)N1CCC2(CCCN(c3ccccc3)C2)CC1,–,10 µM (active)
C1CCN(CC[C@@H]2CCCCN2)CC1,12.5% [at 11.4 µM] (inactive),–
COc1ccc(NC(=O)N2CCC3(CC2)CCN(C(=O)c2csnn2)CC3)cc1,-5.5% (inactive),–
COc1cccc(Cn2c(=O)c(-c3ccc(F)cc3)nc3cnc(N4CCNCC4)nc32)c1,–,15.8 µM (active)
COc1cccc(-c2ccc3ncnc(NC4CCNCC4)c3c2)c1,19.4% [at 2.29 µM] (inactive),–
Cc1c(CCO)c(=O)n(C)n1C(=O)c1ccc(F)cc1,55% (inactive),–
COc1ccc(NC(=O)N2CCCC3(CCN(C(=O)c4cccc(F)c4)CC3)C2)cc1,-14.3% (inactive),–
NC(=O)c1csc(-c2ccc(CO)o2)n1,6.84% [at 11.4 µM] (inactive),–
Cc1ccc(S(=O)(=O)N(CC(=O)NCCC2=CCCCC2)Cc2ccccc2F)cc1,–,7.08 µM (active)
Cc1ccc(Cn2nnc3c(=O)[nH]c(C4CCN(C(=O)Cc5cccs5)CC4)nc32)cc1,–,0.708 µM (active)
Nc1ccn([C@H]2O[C@@H](COP(=O)(O)O)[C@@H](O)[C@H]2O)c(=O)n1,-6.67% [at 11.4 µM] (inactive),–
O=c1c(O)c(-c2ccc(O)c(O)c2)oc2cc(O)cc(O)c12,-0.213% (inactive),–
O=C(c1cccc(F)c1)N1CCC2(CCCN(C(c3ccccc3)c3ccccc3)C2)CC1,–,3.16 µM (active)
COc1ccc(O[C@H]2C=C[C@@H](c3ccccc3)O[C@H]2COC(=O)CC/C(C)=N\O[C@@H](C)c2cn([C@H](CO)Cc3ccccc3)nn2)cc1,–,1.26 µM (active)
Cc1cc2nc(-c3ccc(SCC(=O)N4CCc5ccccc54)nc3)[nH]c2cc1C,–,3.55 µM (active)
Cc1noc(C)c1-c1ccc2ncnc(NCc3cccnc3)c2c1,-6.6% [at 2.29 µM] (inactive),–
COC(=O)[C@@]1(Cc2ccccc2)[C@H]2c3cc(C(=O)N4CCCC4)n(Cc4nc5ccccc5[nH]4)c3C[C@H]2CN1C(=O)c1ccccc1,–,1 µM (active)
COc1ccc(Cc2c(N)nc(N)nc2N)cc1,11.5% (inactive),–
Cc1ccc(-c2ccc(/C=N/NC(=S)Nc3ccccc3)o2)cc1[N+](=O)[O-],–,3.98 µM (active)
OC[C@@H](O)[C@@H](O)[C@@H](O)[C@@H](O)c1nc2ccc(Cl)cc2[nH]1,-5.01% [at 11.4 µM] (inactive),–
O=C1c2cccc3cccc(c23)C(=O)N1CC1CCN(CC(O)COc2ccc3ccccc3c2)CC1 (centres undefined),–,0.891 µM (active)
CC[C@]1(O)C[C@@H]2CN(CCc3c([nH]c4ccccc34)[C@](C(=O)OC)(c3cc4c(cc3OC)N(C=O)[C@H]3[C@@](O)(C(=O)OC)[C@H](C(=O)OC)[C@@]5(CC)C=CCN6CC[C@]43[C@H]65)C2)C1,-28.6% (inactive),–
CCN1CCCC1CNC(=O)CCNC(=O)c1cc(OC)c(OC)c(OC)c1 (centres undefined),2.4% (inactive),–
CS(=O)(=O)N1CCC2(CCN(c3ccncc3)CC2)CC1,-22.8% (inactive),–

SMILES,"activity, negative = inhibition",AC50
Cc1ccc(C(C)C)n1C(=O)OC(C)(C)C,0.745% [at 11.4 µM] (inactive),–
O=C(Nc1ccccc1)N1CCC2(CCNCC2)CC1,0.996% (inactive),–
O=S(=O)(c1ccccc1)N1CCC2(CCCN(C(c3ccccc3)c3ccccc3)C2)CC1,-16.2% (inactive),–
Clc1ccc(Cn2c(CN3CCCC3)nc3ccccc32)cc1,-38.8% [at 25.6 µM] (inactive),–
O=C(Cn1cccc1C(=O)c1ccccc1)NCc1cccs1,-18.4% (inactive),–
CC(C)c1cccc2cc3c(nc12)-c1cccc(=O)n1C3,-23.4% (inactive),–
CC1=CC(=C2C(=O)c3ccccc3C2=O)C=C(C)N1Cc1ccco1,–,2.24 µM (active)
CC(C)CO[C@H](c1ccc2c(c1)OCO2)[C@H](C)Br,–,2 µM (active)
CCCn1nnnc1-c1cc(Cl)cc(Cl)c1,-1.8% (inactive),–
O=S(=O)(c1ccc(F)cc1)n1ccc(-c2cnc(-c3ccccc3)s2)n1,–,7.94 µM (active)
CCSc1ncc(/C=N/Nc2ccc(F)cc2)n1C,–,12.6 µM (active)
Cc1cccc(OCCCC(=O)Nc2ccccc2C(F)(F)F)c1,47.3% (inactive),–
Nc1ncnc2c1ncn2[C@H]1O[C@@H](C(=O)OCCO)[C@@H](O)[C@H]1O,-1.34% [at 11.4 µM] (inactive),–
CCNc1ccc(Br)cc(C(=O)/C=C/c2ccc3c(c2)OCO3)c1=O,–,11.2 µM (active)
O=C(NCCCN1CCOCC1)c1cc(C(=O)C2CC2)c[nH]1,33% (inactive),–
c1ccc(CNc2ccnc(-c3ccoc3)n2)cc1,-18.3% [at 2.29 µM] (inactive),–
CCOC(=O)c1c(NC(=O)/C=C/c2ccc3c(c2)OCO3)sc(C)c1C,-7.1% (inactive),–
O=C(Cc1cccs1)N1CCC(c2nc3c(nnn3Cc3ccccc3Cl)c(=O)[nH]2)CC1,–,0.224 µM (active)
COc1cccc(-c2nccc(NCc3cnc(C)cn3)n2)c1,-10.6% [at 2.29 µM] (inactive),–
O=C(O)CSc1ncnc2sc3c(c12)CCC3,-25.3% (inactive),–
Cc1ccc(Oc2cc(N3CCOCC3)nc(-c3ccccc3)n2)cc1,–,17.8 µM (active)
Cc1cnn(-c2cc(N/N=C/c3ccccc3)ncn2)c1,-16% (inactive),–
CC(C)CN1CCC2(CC1)CCN(S(=O)(=O)c1ccccc1)CC2,2.64% (inactive),–
c1csc(CNc2ccnc(-c3ccoc3)n2)c1,-25.1% [at 2.29 µM] (inactive),–
